# Results reported in publication PMC5540273 (PLoS ONE, 2017).
# Key:
# Conditions in all cases: concentration: 1 μM, replicates: in singlicate; n = 1
# WNK1 = system: WNK1
# WNK2 = system: WNK2
# WNK3 = system: WNK3
# WNK4 = system: WNK4
# YANK1 = system: T1, YANK1
# T1 construct: gene STK32A
# YANK2 = system: T2, YANK2
# T2 construct: gene STK32B
# YANK3 = system: T3, YANK3
# T3 construct: gene STK32C
# YES = system: T4, YES
# T4 construct: gene YES1
# YSK1 = system: T5, YSK1
# T5 construct: gene STK25
# YSK4 = system: T6, YSK4
# T6 construct: gene MAP3K19
# 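Note: KINOMEscan kinase panel screen.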
SMILES,%Inh (WNK1) [%],%Inh (WNK2) [%],%Inh (WNK3) [%],%Inh (WNK4) [%],%Inh (YANK1) [%],%Inh (YANK2) [%],%Inh (YANK3) [%],%Inh (YES) [%],%Inh (YSK1) [%],%Inh (YSK4) [%]
Cc1cccc(Nc2nc(NCCN)ncc2C(N)=O)c1 [GSK1292139],7,0,31,15,9,0,0,6,31,88
NCCC(NC(=O)c1cc(Br)c(-c2ccnc3[nH]ccc23)s1)c1ccccc1.O=C(O)C(F)(F)F.O=C(O)C(F)(F)F (centres unmarked) [GSK1307810],0,0,24,37,10,0,18,14,4,97.3
CC(C)c1nc(-c2cccc(NS(=O)(=O)c3c(F)cccc3F)c2)c(-c2ccnc(Nc3ccc(N4CCOCC4)nc3)n2)s1.Cl [GSK1723980],3,0,5,4,15,9,19,99.7,1,91.8
CSc1ccc(NC2=C(c3ccc(Cl)cc3)C(=O)NC2=O)cc1 [SB-317658],20,24,4,0,0,2,33,0,0,21
CN(c1ccc(NC(=O)N2CCN(CCCN3CCOCC3)CC2)cc1)c1ccnc(Nc2ccc(CS(C)(=O)=O)cc2)n1.Cl [GW830899],0,0,0,0,0,0,0,4,0,81
CN(C)CCOc1ccc(-c2cc(-c3ccc(Cl)c(O)c3)c(-c3ccncc3)[nH]2)cc1.Cl.Cl [SB-684387],11,21,47,33,26,28,0,55,13,27
O=C(Nc1c(F)cccc1F)c1cc(C(=O)c2ccccc2F)c[nH]1 [GSK1326180],8,0,0,0,1,0,0,0,10,0
Cc1ccc(NC(=O)c2ccc(Cl)c(Cl)c2)cc1-c1ccc(C(=O)Nc2ccncc2)cc1 [GSK1398460],0,0,0,17,12,7,22,29,26,83
